From PubChem BioAssay (NCI)
Compounds without any hit were thinned out: in the full panel of roughly 79,000, 15% have a hit. The source made the active and inactive calls. Rule as the data show it: active = growth inhibition above about 70%; inactive = the rest.

Test: NCI Yeast Anticancer Drug Screen. Data for the mlh1 strain (AID 171);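 also: 0% = growth of vehicle-treated control cultures of the same strain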
Settings: S. cerevisiae mlh1 strain growth inhibition, active compounds read high
Method: Growth inhibition of yeast strains with defined genetic alterations is measured as a screen for potential anti-cancer activity. Selected strains with alterations in DNA damage repair or cell cycle control were exposed to compounds and growth inhibition was measured relative to vehicle treated controls. The strain used in this assay is mlh1

Measured: growth inhibition

CCCCCC(=O)C(C)(c1nc2n(c1O)/C(=N/C(=O)Nc1ccc(Cl)cc1)N=N2)c1nc2n(c1O)/C(=N/C(=O)Nc1ccc(Cl)cc1)N=N2
inactive: at 1.2 µM -4% | at 3.7 µM -1% | at 11.0 µM 6% | at 33.0 µM 22% | at 100.0 µM 59%

Oc1ccc(Br)cc1C=Nc1cccc(C(F)(F)F)c1
active: at 33.0 µM 96% | at 100.0 µM 97%
inactive: at 1.2 µM -1% | at 3.7 µM 17% | at 11.0 µM 68%

O=C(O)[C@H]1[C@@H](C2CCCCC2)O[C@@H](C2CCCCC2)O[C@H]1C(F)(F)F
inactive: at 1.2 µM -3% | at 3.7 µM -1% | at 11.0 µM -4% | at 33.0 µM -5% | at 100.0 µM 3%

CC(=O)CC[N+](C)(C)C
inactive: at 1.2 µM -13% | at 3.7 µM -6% | at 11.0 µM -11% | at 33.0 µM -9% | at 100.0 µM -22%

O=[N+]([O-])c1ccc2nnnn2c1
inactive: at 1.2 µM 0% | at 3.7 µM 1% | at 11.0 µM 4% | at 33.0 µM 14% | at 100.0 µM 34%

CN(C)CCNC(=O)c1cccc2nc3c(ccc4ccccc43)nc12
active: at 100.0 µM 98%
inactive: at 1.2 µM -1% | at 3.7 µM 0% | at 11.0 µM 3% | at 33.0 µM 28%

CC(=O)c1ccc(NCN2C(=O)c3ccccc3C2=O)cc1
inactive: at 1.2 µM -44% | at 3.7 µM -48% | at 11.0 µM 6% | at 33.0 µM 68%
active: at 100.0 µM 83%

Cc1ccc2c(/C=C/c3ccc(N(C)C)cc3)ccnc2c1C
active: at 100.0 µM 87%
inactive: at 1.2 µM -13% | at 3.7 µM -28% | at 11.0 µM -19% | at 33.0 µM 54%
